Results from the supplement of paper PMC10127200.
Counter-ions that a name gives are not always drawn.

What was measured:
Experiment in all cases: Euclidean distance of Cell Painting phenotypic profile (signed KS, 77 features) to DMSO centroid (dimensionless distance); 5 or 10 uM (library dependent); higher = stronger phenotypic change vs DMSO (phenoactivity)
Conditions in all cases: 48 h
786-O = test system: 786-O
How it was run: (§1)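 At 10 or 5 uM, as set by the library, and 0.1% DMSO final, compounds were applied for 48 h to five cancer lines and one healthy fibroblast line. Stained cells were imaged confocally at 20X in 9 fields per well, and Harmony extracted 77 features scored as signed Kolmogorov-Smirnov statistics against vehicle wells on the same plate. Profiles underwent plate-position correction, correlation weighting and replicate averaging at the top dose. Phenoactivity is the Euclidean distance from each such profile to the median vehicle profile.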

A549 = test system: A549
How it was run: as §1

DU145 = test system: DU145
How it was run: as §1

FB = test system: FB
How it was run: as §1

HEPG2 = test system: HEPG2
How it was run: as §1

OVCAR4 = test system: OVCAR4
How it was run: as §1

Compound	Euclidean distance (786-O)	Euclidean distance (A549)	Euclidean distance (DU145)	Euclidean distance (FB)	Euclidean distance (HEPG2)	Euclidean distance (OVCAR4)
O=C(Nc1ccccc1)c1cc([N+](=O)[O-])ccc1Cl	0.848	0.897	0.645	1.15	0.832	1.2
CC1=C(/C=C/C(C)=C/C=C/C(C)=C/CO)C(C)(C)CCC1 [Vitamin A]	0.784	1.06	0.821	1.61	0.745	1.33
CC(=O)OC(C)C[N+](C)(C)C (stereo not drawn) [Methacholine chloride]	0.977	1.02	1.24	0.67	0.576	1.45
O=C(/C=C/c1ccccc1)NC(NC(=S)Nc1cccc2cccnc12)C(Cl)(Cl)Cl (stereo not drawn) [Salubrinal]	0.979	1.28	1	1.21	1.04	1.28
O=C(Nc1nc(-c2cc(Cl)cs2)c(N2CCN(C3CCCCC3)CC2)s1)c1cnc(N2CCC(C(=O)O)CC2)c(Cl)c1 [Avatrombopag]	1.81	0.802	1.84	0.858	1.41	1.05
COc1ccc(C2CNC(=O)C2)cc1OC1CCCC1 (stereo not drawn) [Rolipram]	1.65	1.51	0.853	0.861	1.13	1.44
CC(C)Nc1cccnc1N1CCN(C(=O)c2cc3cc(NS(C)(=O)=O)ccc3[nH]2)CC1 [Delavirdine (mesylate)]	1.18	0.811	2.31	1.56	0.607	1.51
N#C/C(=C1/SC[C@@H](c2ccc(Cl)cc2Cl)S1)n1ccnc1 [Luliconazole]	1.47	1.03	0.686	1.08	0.589	1.1
O=C1NC(=O)C(=Cc2ccc(-c3ccc(F)cc3)o2)S1 (stereo in doubt)	1.04	0.938	1.43	1.29	0.808	1.33
CC(=O)N[C@H]1[C@H]([C@H](O)[C@H](O)CO)OC(C(=O)O)=C[C@@H]1NC(=N)N [Zanamivir]	1.74	1	0.755	0.983	0.8	1.21
CCCCOC(=O)c1ccc(O)cc1 [Butylparaben]	1.05	1.03	1.11	1.03	0.462	1.66
COc1ccc2c(c1)c(CC(=O)O)c(C)n2C(=O)c1ccc(Cl)cc1 [Indomethacin]	1.44	0.49	1.66	0.86	1.8	1.2
CN1C(N)=N[C@](C)(c2cc(NC(=O)c3ccc(F)cn3)ccc2F)CS1(=O)=O [Verubecestat (MK-8931)]	0.523	0.58	0.609	0.675	0.509	0.924
NC12CC3CC(CC(C3)C1)C2 [Amantadine HCl]	1.14	0.94	1.01	0.961	0.485	0.875
Cc1ccnc2c1NC(=O)c1cccnc1N2C1CC1 [Nevirapine]	1.2	0.789	0.803	0.827	1.93	0.872
O=C1C(=O)N(Cc2ccc(Cl)c(Cl)c2)c2ccccc21 [Apoptosis Activator 2]	1.05	1.36	1.29	1.07	0.54	1.11
CN1CC[C@H](c2c(O)cc(O)c3c(=O)cc(-c4ccccc4Cl)oc23)[C@H](O)C1 [Flavopiridol HCl]	3.1	3.15	3.43	3.29	2.41	3.45
CN(C)CCC(c1ccc(Br)cc1)c1ccccn1 (stereo not drawn) [Brompheniramine hydrogen maleate]	1.21	0.63	1.13	1.18	0.5	1.36
COC(=O)N[C@H](C(=O)N1CC2(CC2)C[C@H]1c1nc(-c2ccc3c(c2)C(F)(F)c2cc(-c4ccc5[nH]c([C@@H]6[C@H]7CC[C@H](C7)N6C(=O)[C@@H](NC(=O)OC)C(C)C)nc5c4)ccc2-3)c[nH]1)C(C)C [Ledipasvir (GS5885)]	1.65	1.83	1.33	1.94	1.09	1.18
NC(=O)C(c1ccccc1)(c1ccccc1)[C@@H]1CCN(CCc2ccc3c(c2)CCO3)C1 [Darifenacin HBr]	1.59	0.89	0.786	1.4	1.11	1.04
OCc1cc([C@@H](O)CNCCCCCCOCCOCc2c(Cl)cccc2Cl)ccc1O [Vilanterol Trifenate]	1.28	0.985	1.38	1.28	0.721	1.76
CN1CCN(c2ccc3nc(-c4c(N)c5c(F)cccc5[nH]c4=O)[nH]c3c2)CC1 [Dovitinib (TKI-258) Dilactic Acid]	2.81	3.4	2.01	4.28	0.932	1.96
COc1cc(C2Oc3cc([C@H]4Oc5cc(O)cc(O)c5C(=O)[C@@H]4O)ccc3OC2CO)ccc1O (stereo partly drawn) [Silibinin]	0.696	1.28	0.646	0.713	0.547	0.847
CN[C@@H](C)C(=O)N[C@H]1CN(C(=O)CC(C)C)CC[C@H]2CC[C@@H](C(=O)NC(c3ccccc3)c3ccccc3)N2C1=O	1.44	1.35	0.871	0.766	0.91	1.24
O=C(O)CC1CC(c2ccccc2)=NO1 (stereo not drawn)	0.76	1.81	1.27	1.31	0.596	0.844
Cn1cc(-c2ccc3c(c2)ncn3-c2cc(NS(=O)(=O)C3CC3)cc(-c3ccc(F)cc3F)c2)cn1	2.53	1.64	1.26	4.3	1.6	2.75
CC(C)N(CCC(=O)c1ccc2ccccc2c1)Cc1ccccc1	1.68	1.15	0.815	1.33	0.594	0.928
CN(Cc1ccc(C(C)(C)C)cc1)Cc1cccc2ccccc12 [Butenafine HCl]	0.641	0.57	0.938	0.74	0.375	1.15
